Screening data (PubChem BioAssay)
Rows were chosen to be rich in hits. Some 27% of all compounds tested hit in one or more screens of this group.
Cav3 T inh – blocks human Cav3.2 T-type calcium channel | Cav3.2-expressing cells, Fluo-4 calcium fluorescence FDSS; stronger effect = lower value | B-score at 10 µM | O95180 | 100,000 tested, 4% active;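 active means single-dose well whose peak fluorescence ratio is a statistical outlier from its plate by either plate-standardised score or position-corrected B-score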
CYP2C9 inhib – human CYP2C9 inhibition | P11712 | CYP2C9 Supersomes, luciferin-H conversion, luminescence | inhibition, % at 5 µM | 96,000 tested, 20% active | AID 777;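 active means blocking of liver enzyme CYP2C9 beyond about 50% at 5 µM, limit read from the data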
Target sequence (P11712 whole entry, looked up): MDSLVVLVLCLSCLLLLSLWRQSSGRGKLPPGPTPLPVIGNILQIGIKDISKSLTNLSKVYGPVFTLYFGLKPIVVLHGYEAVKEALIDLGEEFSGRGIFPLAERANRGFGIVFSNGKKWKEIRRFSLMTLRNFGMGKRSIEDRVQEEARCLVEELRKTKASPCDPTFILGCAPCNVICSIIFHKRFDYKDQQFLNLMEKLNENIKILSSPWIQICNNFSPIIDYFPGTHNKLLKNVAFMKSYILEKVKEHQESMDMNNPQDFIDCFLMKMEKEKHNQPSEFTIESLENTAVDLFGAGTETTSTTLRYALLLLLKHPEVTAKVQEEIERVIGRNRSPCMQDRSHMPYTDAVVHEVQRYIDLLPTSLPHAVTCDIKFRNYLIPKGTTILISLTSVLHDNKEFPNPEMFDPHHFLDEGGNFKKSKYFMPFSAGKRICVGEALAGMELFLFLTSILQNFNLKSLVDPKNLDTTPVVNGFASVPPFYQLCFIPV
CYP2C19 inh – blocks human cytochrome P450 2C19. AID 778. CYP2C19 Supersomes, luciferin-H EGE luminescence, 30 min. P33261. inhibition, % at 5 µM. 96,000 tested, 21% active;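 active means CYP2C19 inhibition above a set limit at 5 µM in the primary screen, cut at about 50% in these data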;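 further: plate controls were negative control wells for no effect and 2.5 mM tranylcypromine positive control for full effect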
CYP2C19 act – increases human CYP2C19 enzyme activity. recombinant CYP2C19, luciferin-H EGE luminescence; stronger effect = higher value; 0 = fully inhibited enzyme, 1 = untreated enzyme. activation factor at 5 µM. 96,000 tested, under 10 active;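 active means activation factor of at least 2 at 5 µM in the primary screen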;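 further: 0 = wells with 2.5 mM tranylcypromine and 1 = vehicle-only wells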
CYP2C9 act – increases human cytochrome P450 2C9 activity; recombinant CYP2C9, luciferin-H conversion, luminescence; stronger effect = higher value; factor 1 = untreated enzyme, 0 = blocked; activation factor at 5 µM; 96,000 tested, 1.4% active;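 active means activation factor of 2 or more for CYP2C9 at a 5 µM dose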;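 further: 0 = sulfaphenazole-blocked wells and 1 = vehicle-only wells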
The depositor's hits bear a star.

How did COc1ccc(S(=O)(=O)Nc2ccccn2)c(C)c1C do in these assays?
Cav3 T inh: 0.138; CYP2C9 inhib: -86.9; CYP2C19 inh: 16.6; CYP2C19 act: 0.8; CYP2C9 act: 1.9

Results for CCCC(=O)c1ccc2c(c1)OCCO2 ?
Cav3 T inh: 0.388; CYP2C9 inhib: 21.5; CYP2C19 inh: 20.1; CYP2C19 act: 0.8; CYP2C9 act: 0.8

Results for O=C(NCc1ccc2c(c1)OCO2)c1ccc(COc2cc(Cl)ccc2Cl)o1 ?
Cav3 T inh: -4.27; CYP2C9 inhib: 94.4*; CYP2C19 inh: 56.6*; CYP2C19 act: 0.4; CYP2C9 act: 0.1

Results for O=C(NCc1ccco1)[C@@H]1CSC2c3ccccc3C(=O)N21 (stereo partly specified) ?
Cav3 T inh: -0.000434; CYP2C9 inhib: 40.3; CYP2C19 inh: 57.0*; CYP2C19 act: 0.4; CYP2C9 act: 0.6

What do the screens show for `O=C1OCCC1Sc1nc2cc(Cl)ccc2n1Cc1ccccc1` (stereo unspecified)?
Cav3 T inh: -0.974; CYP2C9 inhib: 48.1; CYP2C19 inh: 59.4*; CYP2C19 act: 0.4; CYP2C9 act: 0.5

How did COC(=O)c1cc(NC(=O)CN2C(=O)CSC2=O)ccc1Cl do in these assays?
Cav3 T inh: 0.0256; CYP2C9 inhib: 68.8*; CYP2C19 inh: 38.5; CYP2C19 act: 0.6; CYP2C9 act: 0.3

Results for Cc1ccccc1-n1c(C)nc2ccccc21 ?
Cav3 T inh: -0.438; CYP2C9 inhib: 54.0*; CYP2C19 inh: 82.1*; CYP2C19 act: 0.2; CYP2C9 act: 0.5

Results for CC1(c2cnc(Nc3ccccc3)s2)CCC(=O)O1 (stereo unspecified) ?
Cav3 T inh: 0.834; CYP2C9 inhib: -105.1; CYP2C19 inh: 31.0; CYP2C19 act: 0.7; CYP2C9 act: 2.1*

Results for CNc1nc(NCCOC23CC4CC(CC(C4)C2)C3)nc(OCC(F)(F)F)n1 ?
Cav3 T inh: -5.41*; CYP2C9 inhib: 21.3; CYP2C19 inh: 45.8; CYP2C19 act: 0.5; CYP2C9 act: 0.8

How did CC1=CC(C)(C)N(C(=O)CSc2nnc(N)s2)c2c(C)cc(C)cc21 do in these assays?
Cav3 T inh: -2.67; CYP2C9 inhib: 50.3*; CYP2C19 inh: 59.7*; CYP2C19 act: 0.4; CYP2C9 act: 0.5

What do the screens show for `CCCCCc1c(C)nc(N2CCOCC2)[nH]c1=O`?
Cav3 T inh: 0.674; CYP2C9 inhib: 6.6; CYP2C19 inh: 37.0; CYP2C19 act: 0.6; CYP2C9 act: 0.9

What do the screens show for `O=C1c2ccccc2C(=O)N1OCCOCCOCCON1C(=O)c2ccccc2C1=O`?
Cav3 T inh: -0.0358; CYP2C9 inhib: -5.2; CYP2C19 inh: -4.8; CYP2C19 act: 1; CYP2C9 act: 1.1

What do the screens show for `CNC(=O)CN1C(=O)NC2(CCc3ccccc32)C1=O` (stereo unspecified)?
Cav3 T inh: -0.00897; CYP2C9 inhib: 15.7; CYP2C19 inh: 24.8; CYP2C19 act: 0.8; CYP2C9 act: 0.8

Results for C=CCN1CC(c2nc3ccccc3n2Cc2ccccc2)CC1=O (stereo unspecified) ?
Cav3 T inh: 1.22; CYP2C9 inhib: 1.9; CYP2C19 inh: 3.8; CYP2C19 act: 1; CYP2C9 act: 1

How did CCOC(=O)C1=C(CN2CCN(c3ccc(F)cc3)CC2)NC(=O)NC1c1cccs1 (stereo unspecified) do in these assays?
Cav3 T inh: -2.39; CYP2C9 inhib: 91.1*; CYP2C19 inh: 88.4*; CYP2C19 act: 0.1; CYP2C9 act: 0.1

What do the screens show for `CCN(CC)C(=O)Cn1c(=O)n(-c2ccccc2)c(=O)n1CC(=O)N(CC)CC`?
Cav3 T inh: 0.15; CYP2C9 inhib: -10.2; CYP2C19 inh: 4.9; CYP2C19 act: 1; CYP2C9 act: 1.1

What do the screens show for `COc1ccc(-n2nc(C(=O)N3CCN(Cc4ccc5c(c4)OCO5)CC3)c3ccccc3c2=O)cc1`?
CYP2C9 inhib: 74.4*; CYP2C19 inh: 32.9; CYP2C19 act: 0.7; CYP2C9 act: 0.3

What do the screens show for `CCN(CC)C(=O)C(C)OC(=O)c1ccc(O)cc1` (stereo unspecified)?
Cav3 T inh: 0.424; CYP2C9 inhib: 1.7; CYP2C19 inh: -2.2; CYP2C19 act: 1; CYP2C9 act: 1

What do the screens show for `Fc1cccc(CN2CCN(c3ncccn3)CC2)c1`?
Cav3 T inh: -1.03; CYP2C9 inhib: 7.2; CYP2C19 inh: 25.3; CYP2C19 act: 0.7; CYP2C9 act: 0.9

What do the screens show for `O=C(NCCCN1CCOCC1)c1c(O)c2ccccc2[nH]c1=O`?
Cav3 T inh: 2.16; CYP2C9 inhib: -10.1; CYP2C19 inh: -10.0; CYP2C19 act: 1.1; CYP2C9 act: 1.1

What do the screens show for `CCCCOC(=O)Sc1nc2ccccc2o1`?
Cav3 T inh: 0.0528; CYP2C9 inhib: 52.1*; CYP2C19 inh: 57.5*; CYP2C19 act: 0.4; CYP2C9 act: 0.5

Results for O=c1[nH]cn[nH]1 ?
Cav3 T inh: -0.0461

Results for CN(C)c1ccc(N=c2sc3ccccc3n2C)cc1 ?
Cav3 T inh: -0.889; CYP2C9 inhib: 76.8*; CYP2C19 inh: 97.5*; CYP2C19 act: 0; CYP2C9 act: 0.2

How did COc1cccc(NC(=O)COC(=O)c2cc(S(=O)(=O)N3CCOCC3)ccc2C)c1 do in these assays?
Cav3 T inh: -0.407; CYP2C9 inhib: 33.9; CYP2C19 inh: 22.6; CYP2C19 act: 0.8; CYP2C9 act: 0.7

How did CCCCc1c(C)nn(-c2nnc3c4ccccc4n(C)c3n2)c1C do in these assays?
CYP2C9 inhib: 14.1; CYP2C19 inh: 11.8; CYP2C19 act: 0.9; CYP2C9 act: 0.9

How did CCOC(=O)N1CCc2c(sc3nc4n(c(=O)c23)N=C(C)CS4)C1 do in these assays?
Cav3 T inh: 1.15; CYP2C9 inhib: 23.5; CYP2C19 inh: 5.5; CYP2C19 act: 0.9; CYP2C9 act: 0.8

How did C=CCC(c1ccccc1F)N(CCN1CCOCC1)C(=O)Nc1cccc(Cl)c1 (stereo unspecified) do in these assays?
Cav3 T inh: -2.91; CYP2C9 inhib: 86.6*; CYP2C19 inh: 31.2; CYP2C19 act: 0.7; CYP2C9 act: 0.1

Results for O=C(CN1CCN(c2ccccc2)CC1)Nc1nccs1 ?
Cav3 T inh: -0.434; CYP2C9 inhib: 90.0*; CYP2C19 inh: 69.5*; CYP2C19 act: 0.3; CYP2C9 act: 0.1

How did CCC1CCCCN1C(=O)CSc1nnc(-c2cccc(Cl)c2)o1 (stereo unspecified) do in these assays?
Cav3 T inh: -2.31; CYP2C9 inhib: -128.5; CYP2C19 inh: 97.5*; CYP2C19 act: 0; CYP2C9 act: 2.3*

Results for COC(=O)C1=C(C(=O)OC)[C@@H]2N(C)c3ccc(OC)cc3[C@@]23C[C@@H](C(=O)OC)N(C(=O)COCc2ccccc2)C3=N1 ?
Cav3 T inh: -0.0345

How did CC(C)(C)C(=O)[C@@H]1[C@@H]2C(=O)N(C3CCCCC3)C(=O)[C@@H]2[C@H]2c3ccccc3C=CN12 do in these assays?
CYP2C9 inhib: 82.0*; CYP2C19 inh: 66.5*; CYP2C19 act: 0.3; CYP2C9 act: 0.2
